# According to article PMC5540273 (PLoS ONE, 2017):
# Assays:
# Conditions in all cases: concentration: 1 μM,replicates: in singlicate; n = 1
# ERK1 = tested on: T1, ERK1
# T1 construct: gene MAPK3
# ERK2 = tested on: T2, ERK2
# T2 construct: gene MAPK1
# ERK3 = tested on: T3, ERK3
# T3 construct: gene MAPK6
# ERK4 = tested on: T4, ERK4
# T4 construct: gene MAPK4
# ERK5 = tested on: T5, ERK5
# T5 construct: gene MAPK7
# ERK8 = tested on: T6, ERK8
# T6 construct: gene MAPK15
# ERN1 = tested on: ERN1
# FAK = tested on: T7, FAK
# T7 construct: gene PTK2
# FER = tested on: FER
# FES = tested on: FES
# 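Also: KINOMEscan kinase panel screen.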
SMILES,%Inh (ERK1),%Inh (ERK2),%Inh (ERK3),%Inh (ERK4),%Inh (ERK5),%Inh (ERK8),%Inh (ERN1),%Inh (FAK),%Inh (FER),%Inh (FES)
CC(C(=O)NC1CCN(c2ccnc(Nc3ccc(F)cc3)n2)C1)c1ccc(Cl)cc1 (stereo not drawn) [GSK1379713],0%,0%,0%,0%,0%,0%,0%,0%,46%,1%
O=C(Nc1ccc(Oc2ccc3nc(NC(=O)C4CC4)cn3n2)c(F)c1)c1cccn(-c2ccccc2)c1=O,0%,10%,0%,5%,21%,9%,0%,13%,37%,13%
NC(=O)c1ccc(-c2cc3ncnc(SCC(=O)O)c3s2)cc1,0%,4%,0%,0%,0%,63%,0%,0%,0%,16%
Cc1ccc(CC(=O)N2CCc3cc(-c4cn(C)c5ncnc(N)c45)ccc32)cc1 [GSK2634758],12%,6%,0%,0%,0%,0%,11%,0%,19%,0%
O=C(Nc1ccccc1)c1cccc(Oc2ccc3nccn3n2)c1,0%,0%,0%,77%,0%,0%,22%,0%,2%,6%
Cc1ccc(C(=O)Nc2ccc(Oc3ccc4nc(NC(=O)C5CC5)cn4c3)c(F)c2)c(=O)n1-c1ccccc1,0%,0%,0%,0%,0%,34%,0%,3%,75%,48%
O=C(Nc1cccc(C(F)(F)F)c1)c1cccc(Oc2ccc3nccn3n2)c1,7%,7%,0%,2%,22%,4%,29%,38%,5%,0%
C[C@@H]1CNc2c(sc3ccc4nc(-c5ccncc5)ccc4c23)C(=O)N1,0%,6%,0%,16%,15%,24%,0%,0%,20%,9%
Cl.Cl.NC[C@H](CC1CCCCC1)NC(=O)c1ccc(-c2ccnc3[nH]ccc23)s1 [GSK1581428],18%,31%,0%,0%,0%,78%,6%,48%,14%,5%
Cn1ccc2ncnc(Oc3ccc(NC(=O)Nc4cccc(C(F)(F)F)c4)c(Cl)c3)c21,0%,18%,0%,10%,12%,11%,15%,41%,0%,9%
C[C@@H](Oc1cc(-n2cnc3ccc(-c4ccncc4)cc32)sc1C(N)=O)c1ccccc1Cl [GSK483724],5%,0%,0%,0%,0%,55%,3%,0%,39%,4%
O=C(NOCC1CC1)c1cc(Br)c(F)c(F)c1Nc1ccc(I)cc1Cl,0%,0%,0%,0%,0%,8%,0%,0%,11%,0%
OCCn1cc(-c2cnc3nnn(Cc4ccc5ncccc5c4)c3n2)cn1,0%,0%,0%,18%,3%,9%,0%,0%,0%,0%
COc1cccc(C2=C(Nc3cccc(Cl)c3)C(=O)NC2=O)c1 [SB-341556],3%,0%,0%,17%,0%,71%,10%,0%,0%,0%
CS(=O)c1ccc(-c2coc3ccc(-c4n[nH]c(=O)o4)cc23)cc1 (stereo not drawn),7%,1%,0%,0%,0%,44%,0%,0%,0%,0%
N#Cc1cccc(C(=O)NC2CCN(c3ccnc(Nc4ccc(F)cc4)n3)C2)c1 (stereo not drawn) [GSK1379708],0%,10%,9%,0%,0%,0%,0%,0%,30%,2%
CC(=O)Nc1nc2cnc(Nc3cc(NC(=O)c4cccc(CC(C)(C)C#N)c4)ccc3C)nc2s1,1%,15%,0%,4%,9%,53%,0%,8%,0%,0%

SMILES,%Inh (ERK1),%Inh (ERK2),%Inh (ERK3),%Inh (ERK4),%Inh (ERK5),%Inh (ERK8),%Inh (ERN1),%Inh (FAK),%Inh (FER),%Inh (FES)
C[C@@H](Oc1cc(-n2cnc3cc(-c4cnn(C)c4)ccc32)sc1C(N)=O)c1ccccc1Cl [GSK580432],0%,0%,10%,10%,0%,64%,3%,0%,38%,18%
CN(c1cccc(CNc2nc(Nc3ccc4c(c3)CC(=O)N4)ncc2C(F)(F)F)c1)S(C)(=O)=O,3%,41%,0%,0%,18%,79%,11%,,65%,62%
O=c1[nH]cc(-c2ccc(O)cc2)c2sc(-c3ccncc3)cc12 [GSK1033723],0%,0%,11%,1%,0%,0%,0%,0%,1%,13%
Cn1cc(-c2cccc3c(N)c(C(N)=O)nnc23)cn1,5%,27%,0%,0%,0%,0%,33%,21%,8%,8%
CN(c1ccc2c(c1)nc(NCc1ccc(F)cc1)n2C)c1ccnc(Nc2ccc(CS(C)(=O)=O)cc2)n1.Cl [GW813244],3%,0%,0%,0%,0%,29%,28%,22%,20%,0%
COc1ccc(Nc2nccc(N3CCC(NC(=O)c4cccc(C#N)c4)C3)n2)cc1 (stereo not drawn) [GSK1379730],1%,26%,0%,0%,0%,30%,0%,0%,27%,0%
CN1CCN(CCCNc2nccc(-c3c(-c4ccc(F)cc4)nn4cc(C(N)=O)ccc34)n2)CC1 [GW622475],0%,2%,5%,36%,0%,0%,35%,0%,26%,0%
Cn1ccc2ncnc(Oc3ccc(NC(=O)Nc4ccnc(C(F)(F)F)c4)c(Cl)c3)c21,0%,0%,0%,0%,0%,0%,11%,0%,0%,10%
C[C@@H](Oc1cc(-n2cnc3cc(-c4ccncc4)ccc32)sc1C(N)=O)c1ccccc1Cl [GSK479719],0%,0%,0%,0%,0%,85%,16%,0%,13%,18%
C[C@@H]1CCN(C(=O)N2CCCC2)C[C@@H]1N(C)c1ncnc2[nH]ccc12,0%,14%,0%,10%,0%,34%,3%,97.3%,36%,34%
CCn1c(-c2nonc2N)nc2cncc(Br)c21 [SB-738004],0%,6%,0%,19%,6%,0%,19%,9%,10%,8%
COc1cc2ncn(-c3cc(OCC4CCCCC4)c(C(N)=O)s3)c2cc1OC [GSK204559],6%,2%,18%,4%,0%,2%,8%,0%,23%,8%
Cn1ccc2ncnc(Oc3ccc(NC(=O)Nc4cc(C(C)(C)C)on4)c(Cl)c3)c21,9%,5%,8%,9%,6%,65%,49%,0%,0%,25%
C[C@@H]1CNc2c(sc3ccc4nc(-c5ccc(O)cc5)ccc4c23)C(=O)N1,0%,16%,0%,13%,8%,3%,10%,6%,0%,4%
CSc1nccc(-c2c(-c3ccc(F)cc3)ncn2CCCN2CCOCC2)n1.Cl [SB-217146],0%,0%,0%,0%,0%,0%,33%,0%,0%,3%
Cc1nnc(-c2ccc3occ(-c4ccc(S(C)=O)cc4)c3n2)o1 (stereo not drawn),0%,19%,0%,0%,0%,0%,0%,0%,0%,15%
COc1cc(Nc2nccc(N3CCC(NC(=O)c4cccc(C#N)c4)C3)n2)cc(OC)c1OC (stereo not drawn) [GSK1379751],0%,0%,3%,0%,0%,0%,0%,0%,0%,0%
